{"source": "PubChem BioAssay AID799", "about": "(SRMLSC, 2007)", "note": "Hit rate of the full screen: of about 140,000 compounds, about 840 (0.6%) were called active. Only a selection was taken, and actives are over-represented in it overall. A number with no mark means an inactive call.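 Rule for the calls: active = viability gain under doxorubicin at or above a set limit, the compound median plus 3 SD (cut at about 4.7% in these data); inactive = the rest.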"}
{"test": "protection of MRP-1-high cells against doxorubicin toxicity – H69AR cells, CellTiter-Glo, MRP-1 activator project, primary screen (AID 799);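 note: MRP-1 overexpressing cells given doxorubicin 25 µM after compound pretreatment; 18-22 h compound pretreatment then 72 h with doxorubicin before readout; 0% = doxorubicin-only wells and 100% = vehicle-treated cells without doxorubicin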", "details": "viability rescue, at 10 µM, active compounds read high"}
{"smiles": "COc1ccc(N2CCN(Cc3cc(=O)oc4ccc5ccccc5c34)CC2)cc1", "viability increase": "-1.38%"}
{"smiles": "CN(Cc1cccs1)C(=O)Cc1c[nH]c2ccccc12", "viability increase": "-2.21%"}
{"smiles": "Cc1cccnc1NC(=O)CSc1nnc(COc2ccc(C(C)C)cc2)n1C", "viability increase": "0.08%"}
{"smiles": "COc1ccc(NS(=O)(=O)c2ccc(NC(=S)NC(=O)/C=C/c3ccc(C)cc3)cc2)nn1", "viability increase": "-3.16%"}
{"smiles": "O=S(=O)(NCCSc1ccccn1)c1ccc(Cl)cc1", "viability increase": "0.85%"}
{"smiles": "Cc1noc(/C=C/N(C)C)c1S(=O)(=O)N1CCCC(C(=O)NCc2ccco2)C1", "note": "(configuration not stated)", "viability increase": "8.37% (active)"}
{"smiles": "CC(C)(C)c1ccc(C(=O)CSc2ncn[nH]2)cc1", "viability increase": "9.85% (active)"}
{"smiles": "Cc1c(Cl)cccc1NC(=O)CC1SC(=NCC2CCCO2)NC1=O", "note": "(configuration not stated)", "viability increase": "2.61%"}
{"smiles": "COc1ccc([N+](=O)[O-])cc1NC(=O)COC(=O)/C=C/c1ccco1", "viability increase": "7.08% (active)"}
{"smiles": "CCc1nccn1S(=O)(=O)c1cccc([N+](=O)[O-])c1", "viability increase": "1.01%"}
{"smiles": "COc1ccc(C(=O)ON=C2c3ccccc3-c3ccccc32)cc1OC", "viability increase": "-0.45%"}
{"smiles": "CCN(CC)CCNCc1ccc(OCc2ccc(Cl)nc2)c(OC)c1", "viability increase": "1.21%"}
{"smiles": "CC1CCc2sc(C(=O)N/N=C/C3CCCCC3)cc2C1", "note": "(configuration not stated)", "viability increase": "-1.48%"}
{"smiles": "COc1ccc(C(=O)Nc2ccccc2C(=O)N/N=C/c2ccccc2OC)cc1", "viability increase": "-3.65%"}
{"smiles": "Cc1ccc(C(C[N+](=O)[O-])c2c(C)cc3ccccn23)cc1", "note": "(configuration not stated)", "viability increase": "-4.62%"}
{"smiles": "O=C(c1ccco1)N1CCN=C1SCc1cccc(Cl)c1", "viability increase": "1.42%"}
{"smiles": "COCc1c(C(=O)N/N=C/C2CC=CCC2)nnn1-c1nonc1N", "note": "(configuration not stated)", "viability increase": "-1.34%"}
{"smiles": "O=S(=O)(Nc1ccc(Oc2ncccn2)c(Cl)c1)c1ccc(F)cc1", "viability increase": "-2.28%"}
{"smiles": "Cc1ccc(CC2S/C(=C(/C#N)C(=O)N3CCOCC3)N(c3ccccc3)C2=O)cc1", "note": "(configuration not stated)", "viability increase": "7.14% (active)"}
{"smiles": "COc1ccc(NC(=O)CC2COc3ccccc3O2)c(OC)c1", "note": "(configuration not stated)", "viability increase": "4.96% (active)"}
{"smiles": "OC(COc1ccc2c(c1)CCC2)CN1CCN(c2cccc(Cl)c2)CC1", "note": "(configuration not stated)", "viability increase": "-3.05%"}
{"smiles": "O=C1N/C(=C/c2cccn2-c2ccccc2)C(=O)N1c1cccc(Cl)c1", "viability increase": "-0.22%"}
{"smiles": "COc1ccc(NS(=O)(=O)c2ccc(NC(=O)C(C)(C(F)(F)F)C(F)(F)F)cc2)nn1", "viability increase": "-0.72%"}
{"smiles": "Cc1cc(C)c(NC(=S)N2CCCC2C(=O)O)c(C)c1", "note": "(configuration not stated)", "viability increase": "0.6%"}
{"smiles": "CC(=O)NC1C(OCc2ccccc2)OC(COC(C)=O)C(OC(C)=O)C1OC(C)=O", "note": "(configuration not stated)", "viability increase": "-1.54%"}
{"smiles": "COc1cc2c(cc1NC(=O)COC(=O)/C=C/c1ccccc1)oc1ccccc12", "viability increase": "-4.74%"}
{"smiles": "CCOC(=O)C(NC(=O)CC(C)C)(Nc1sc2c(c1C(N)=O)CCCC2)C(F)(F)F", "note": "(configuration not stated)", "viability increase": "-2.1%"}
{"smiles": "CCCc1c(C)nc2c(Br)cccc2c1Cl", "viability increase": "0.38%"}
{"smiles": "COc1ccc(-c2nn(-c3ccccc3)cc2C(=O)Nc2nc(CC(C)=O)ns2)cc1", "viability increase": "6.77% (active)"}
{"smiles": "Cc1ccc(S(=O)(=O)Nc2ccc3ncccc3c2)cc1", "viability increase": "5.23% (active)"}
{"smiles": "CC(O)c1nc2ccccc2n1Cc1ccc([N+](=O)[O-])cc1", "note": "(configuration not stated)", "viability increase": "-1.44%"}
{"smiles": "O=c1[nH]cnc2c1c(-c1ccccc1)cn2-c1ccc(F)cc1", "viability increase": "-1.33%"}
{"smiles": "CN1/C(=C\\C(=O)c2oc3ccccc3c2N)C(C)(C)c2ccccc21", "viability increase": "5.19% (active)"}
{"smiles": "CCC1(C)Cc2c(sc3[nH]c(=S)n(Cc4ccccc4)c(=O)c23)CO1", "note": "(configuration not stated)", "viability increase": "-3.87%"}
{"smiles": "COCC(C)n1c(C)cc(C(=O)CSc2cc(C)c3ccccc3n2)c1C", "note": "(configuration not stated)", "viability increase": "0.22%"}
{"smiles": "COc1cccc(/C(C)=N/Nc2ncc(Cl)cc2Cl)c1", "viability increase": "-1%"}
{"smiles": "O=C1CSC2=NCN(c3ccccc3)CN12", "viability increase": "8.4% (active)"}
{"smiles": "CCCN(CC1COc2ccccc2O1)C(=S)Nc1ccc(C)cc1", "note": "(configuration not stated)", "viability increase": "-0.89%"}
{"smiles": "Cc1cccc2cc(CN(Cc3cccs3)C(c3nnnn3C3CCCC3)C(C)C)c(=O)[nH]c12", "note": "(configuration not stated)", "viability increase": "-3.53%"}
{"smiles": "COc1cccc(C2SCC(=O)N2c2cccc(C)c2)c1OC", "note": "(configuration not stated)", "viability increase": "-1.69%"}
{"smiles": "CN(C)S(=O)(=O)c1ccc(N2CCCC2=O)c([N+](=O)[O-])c1", "viability increase": "-1.68%"}
{"smiles": "CCc1nnc(NC(=O)CCC(=O)O)s1", "viability increase": "0.72%"}
{"smiles": "Cc1ccccc1N/C(SCc1ccc(Cl)cc1)=C(/C#N)C(N)=O", "viability increase": "-2.62%"}
{"smiles": "NC(=O)COc1ccc2c3c(c(=O)oc2c1)CCCCC3", "viability increase": "-0.34%"}
{"smiles": "Cc1cccc(NC(=O)CSc2nc3c(c(=O)[nH]2)CCCC3)c1C", "viability increase": "-0.17%"}
{"smiles": "O=C(Cc1ccccc1)Nc1cccc(C(=O)N/N=C/c2ccco2)c1", "viability increase": "-0.32%"}
{"smiles": "Cc1ccc(OCC(=O)OC(C)CN(C)Cc2ccccc2)cc1", "note": "(configuration not stated)", "viability increase": "-1.74%"}
{"smiles": "COc1cccc(/C=N\\NC(=O)C2=NNC(=O)C2C)c1O", "note": "(configuration not stated)", "viability increase": "8.24% (active)"}
{"smiles": "Cc1ccc(OCc2nnc(SC3CCc4ccccc4C3=O)n2C)cc1", "note": "(configuration not stated)", "viability increase": "7.21% (active)"}
{"smiles": "COc1ccc(-c2csc(NC(=O)CCCc3cccs3)n2)cc1", "viability increase": "3.87%"}
{"smiles": "COC(=O)N/N=C/c1ccc(-c2ccc(Cl)c(Cl)c2)o1", "viability increase": "9.18% (active)"}
{"smiles": "Cc1ccc(C(=O)C(=S)N2CCOCC2)cc1", "viability increase": "-2%"}
{"smiles": "Cn1c(=O)c(Sc2ccc(Cl)cc2)c(O)c2ccccc21", "viability increase": "-2.5%"}
{"smiles": "CN(C(=O)c1c(Cl)cnn1C)C12CC3CC(CC(C3)C1)C2", "viability increase": "-1.48%"}
{"smiles": "CCc1ccc(NC2Nc3cc(C)nn3S2)cc1", "note": "(configuration not stated)", "viability increase": "1.66%"}
{"smiles": "Cc1ccc(C(c2sc3nc(C)nn3c2O)N2CCN(c3ccc(F)cc3)CC2)cc1", "note": "(configuration not stated)", "viability increase": "-2.22%"}
{"smiles": "Cn1ncc(Br)c1C(=O)NCc1cccs1", "viability increase": "-2.03%"}
{"smiles": "Cc1ccc(C2C3=C(Nc4[nH]n(-c5ccccc5)c(=O)c42)c2ccccc2C3=O)cc1", "note": "(configuration not stated)", "viability increase": "-0.43%"}
{"smiles": "COc1cc(Cl)c(C)cc1NC(=O)COC(=O)c1cc(SC)ccc1Cl", "viability increase": "-0.15%"}
{"smiles": "COC(=O)c1ccccc1NC(=O)CSc1ccccn1", "viability increase": "-0.18%"}
{"smiles": "CC(C)CN(C(=O)CN1CCN(S(=O)(=O)c2ccccc2)CC1)c1c(N)n(CC(C)C)c(=O)[nH]c1=O", "viability increase": "0.86%"}
{"smiles": "COc1ccc(CC(=O)N2N=C(C)CC2(O)C(F)(F)F)cc1", "note": "(configuration not stated)", "viability increase": "-0.45%"}
